Measurements reported in publication PMC4336329 (PLoS ONE, 2015).
About 14,000 (4.5%) of roughly 310,000 compounds showed an effect of 50% or more. Effects have a minus sign here. Shown is part of a subset that was picked to be rich in strong results.

Biological target: human ether-à-go-go-related gene (hERG) potassium channel (human, UniProt Q12809)
Assay: primary screen, population patch clamp on CHO cells stably expressing hERG; higher = less effect of the substance
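Further: peak tail current of the secondary pulse compared with the same well before compound.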

Chain of human ether-à-go-go-related gene (hERG) potassium channel (Q12809 whole entry, looked up): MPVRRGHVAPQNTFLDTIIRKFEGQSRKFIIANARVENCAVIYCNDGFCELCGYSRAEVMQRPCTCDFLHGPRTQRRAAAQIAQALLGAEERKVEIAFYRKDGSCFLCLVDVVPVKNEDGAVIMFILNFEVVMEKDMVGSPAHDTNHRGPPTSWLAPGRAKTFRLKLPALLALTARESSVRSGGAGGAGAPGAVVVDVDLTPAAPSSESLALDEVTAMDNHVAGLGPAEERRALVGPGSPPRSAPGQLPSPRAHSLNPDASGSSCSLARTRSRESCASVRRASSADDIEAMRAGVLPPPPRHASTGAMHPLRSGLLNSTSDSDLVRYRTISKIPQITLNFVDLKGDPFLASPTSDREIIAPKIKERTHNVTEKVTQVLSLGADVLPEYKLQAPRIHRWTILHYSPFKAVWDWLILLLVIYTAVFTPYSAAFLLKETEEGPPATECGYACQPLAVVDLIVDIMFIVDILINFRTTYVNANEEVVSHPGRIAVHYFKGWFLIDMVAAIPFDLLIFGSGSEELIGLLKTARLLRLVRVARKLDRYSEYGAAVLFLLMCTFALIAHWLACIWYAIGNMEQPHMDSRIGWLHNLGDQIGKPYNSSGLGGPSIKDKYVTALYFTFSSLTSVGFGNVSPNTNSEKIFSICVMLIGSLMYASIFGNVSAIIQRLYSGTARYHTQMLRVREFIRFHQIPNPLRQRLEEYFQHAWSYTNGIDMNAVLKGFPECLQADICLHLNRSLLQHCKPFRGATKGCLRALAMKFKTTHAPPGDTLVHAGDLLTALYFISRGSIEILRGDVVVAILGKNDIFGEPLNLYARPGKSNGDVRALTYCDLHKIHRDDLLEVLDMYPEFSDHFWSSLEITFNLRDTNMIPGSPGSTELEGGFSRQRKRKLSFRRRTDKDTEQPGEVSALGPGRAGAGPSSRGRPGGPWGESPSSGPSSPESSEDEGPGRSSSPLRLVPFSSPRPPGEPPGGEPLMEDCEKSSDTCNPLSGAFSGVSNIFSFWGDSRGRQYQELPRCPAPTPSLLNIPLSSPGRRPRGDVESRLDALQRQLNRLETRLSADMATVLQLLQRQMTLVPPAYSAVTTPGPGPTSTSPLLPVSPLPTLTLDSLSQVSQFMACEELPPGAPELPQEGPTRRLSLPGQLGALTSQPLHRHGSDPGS

Row | Compound | hERG current change (%, negative = inhibition) at 10uM [%]
1 | Cl.O=C1C2C3C=CC(C4CC34)C2C(=O)N1CCCCN1CCN(c2ccc(F)cc2)CC1 (stereo not shown) | -69.3
2 | C#CC1(NC(=O)NC(C)(C)C)CCCCC1 | 15.7
3 | CCCCCCNC(=O)CCNS(=O)(=O)c1ccc(C)cc1 | -12.8
4 | O=C1CN(C(=O)c2ccc(Br)o2)C(c2ccccc2)c2cc(F)ccc2N1 (stereo not shown) | -45.3
5 | CCc1ccc(NC(=O)c2ccc3c(=O)n4c(nc3c2)CCCCC4)cc1 | -46.8
6 | O=C(NCc1ccc(F)cc1)N1CCN(C(=O)c2ccccc2)CC1 | -13.5
7 | OCC1(CCc2ccccc2)CCCN(C/C=C/c2ccccc2)C1 (stereo not shown) | -73.5
8 | Cc1ccc(C)c(S(=O)(=O)Nc2ccc(C(=O)NCCc3ccccn3)cc2)c1 | 10.2
9 | CCOC(=O)c1cnc2c(ccc3ccccc32)c1NCCN(C)C | -7.47
10 | Cc1ccc(C(=O)N2CCN(CCNC(=O)C(=O)NCc3ccc(Cl)cc3)CC2)cc1 | -74
11 | COc1ccc(C(C(=O)NC2CCCC2)N(Cc2cccnc2)C(=O)Cc2cccs2)cc1OC (stereo not shown) | -1.66
12 | COc1ccc(C(=O)N/C(=C\c2ccc(Cl)cc2)C(=O)NCC2CCCO2)cc1 (stereo not shown) | -38
13 | O=C1CC(N2CCN(C/C=C/c3ccccc3)CC2)C(=O)N1Cc1cccs1 (stereo not shown) | -74.8
14 | CCC(CC)C(=O)NCCc1ccc(OC)cc1 | 17.8
15 | COc1ccc(S(=O)(=O)N2CCCCCC2)cc1C(=O)NCc1cccs1 | -68.3
16 | O=C(CNc1cccc(S(=O)(=O)N2CCCC2)c1)Nc1cccc(Br)c1 | -18.5
17 | COc1ccc(NC(=O)C2CCN(C(=O)c3cccs3)CC2)cc1 | -12.4
18 | O=C(c1sccc1-c1ccccc1)N1CCN(S(=O)(=O)c2ccccc2F)CC1 | -49.3
19 | O=C(COc1ccc(S(=O)(=O)NC2CCCCC2)cc1)NC1CCCC1 | -8.19
20 | O=C(N/C(=C\c1cccs1)C(=O)N1CCCCCC1)c1ccccc1 | -32.3
21 | CCN(CC)CC(O)COc1ccccc1C(=O)CCc1ccccc1 (stereo not shown) | -3.49
22 | Fc1ccc(CNC(=S)Nc2ccc(OC(F)F)cc2)cc1 | -20.6

Row | Compound | hERG current change (%, negative = inhibition) at 10uM [%]
23 | COc1ccc(N2C(=O)NC(=O)C(CCc3ccncc3)(CCc3ccncc3)C2=O)cc1 | -23.6
24 | Cc1ccc(C2(C)NC(=O)N(CC(=O)N3CCN(S(=O)(=O)c4ccc(Cl)s4)CC3)C2=O)cc1 (stereo not shown) | -58
25 | O=C(NCc1ccccn1)C1CCN(Cc2cccc(OCc3ccccc3)c2)CC1.O=C(O)C(=O)O | -35.7
26 | Cc1cccc(C)c1-n1ncc(C(=O)NC2CCCC2)c1C1CCNCC1 | 18.9
27 | O=C(CCN1CCN(C(=O)c2ccco2)CC1)Nc1ccc(F)cc1 | -22.4
28 | CCOC(=O)c1ccc2ncc(C(=O)OCC)c(NCCCN3CCOCC3)c2c1 | -47.3
29 | COc1ccc(CNC(=O)[C@@H](NC(=O)C2CCN(C(=O)[C@@H]3CCCN3C(=O)OC(C)(C)C)CC2)C(C)C)cc1 | -9.4
30 | O=C(c1ccccc1)c1ccc2c(c1)OCCCO2 | -5.56
31 | CCN1CCN(c2cc(C)c3cc(NC(=S)NCCCOC)ccc3n2)CC1 | 5.8
32 | COc1ccc(C(CNC(=O)C(CC(C)C)NS(=O)(=O)c2ccc(C)cc2)N2CCOCC2)cc1 (stereo not shown) | -3.25
33 | O=C(N/N=C\c1ccc(F)cc1)c1ccc(Cn2cc(Br)c([N+](=O)[O-])n2)o1 | -59.9
34 | CCN(Cc1ccccc1)C(=O)CSc1n[nH]c(N)n1 | 33.6
35 | CCN(Cc1cnn(C)c1)Cc1nc(C(c2ccccc2)c2ccccc2)no1 | -18.2
36 | O=c1c2ccccc2[nH]c(=S)n1CCN1CCN(Cc2ccccc2)CC1 | -19.8
37 | Cc1ccc(S(=O)(=O)N(C)C)cc1NC(=O)C(C)Sc1ccccc1 (stereo not shown) | -6.74
38 | Cc1cccc(CN2CCCC(C(=O)c3ccc4c5c(cccc35)CC4)C2)n1 (stereo not shown) | -40.7
39 | Cc1ccnc(NC(=O)C2CCCN(c3ncnc4c3nc3n4CCCCC3)C2)c1 (stereo not shown) | -45.6
40 | COc1ccc(CCC(C)NCc2cccc(Br)c2)cc1 (stereo not shown) | -64.6
41 | O=C(Nc1cc(C(F)(F)F)cc(C(F)(F)F)c1)c1ccc(Cn2cc(C(F)(F)F)ccc2=O)cc1 | 22
42 | CCN(CC)S(=O)(=O)c1ccc(C(C)NC(=O)C2CCCN2C(=O)c2cccs2)cc1 (stereo not shown) | -15.5
43 | CC(CN1CCCCC1)NC(=O)c1cc(-c2ccccn2)nc2ccc(Cl)cc12 (stereo not shown) | -21.8
44 | CC1CCCCN1C(=O)C1CCN(S(=O)(=O)c2ccc(-n3cnnn3)cc2)CC1 (stereo not shown) | -61.5

Row | Compound | hERG current change (%, negative = inhibition) at 10uM [%]
45 | O=C(C1CCCN(c2ncnc3c2nc2n3CCCCC2)C1)N1CCN(c2ccc(F)cc2)CC1 (stereo not shown) | -66.8
46 | CCOC(=O)C1=C(C)OC(N)=C(C#N)C1c1cccs1 (stereo not shown) | 8.62
47 | Cc1nc(CC(=O)N2CCN(S(=O)(=O)c3ccccc3C#N)CC2)cs1 | 10.3
48 | C/C=C/c1ccc(OCCOCCOc2cccc3cccnc23)c(OC)c1 | -50.5
49 | O=C(c1ccccc1[N+](=O)[O-])N1CCC(Cc2ccccc2)CC1 | -19
50 | CCCN(c1ccc(C)cc1)c1nc(=O)c2cccnc2s1 | -28
51 | c1ccc(OCCCCN2CCCCC2)cc1 | 1.35
52 | COc1ccc(-n2nc(C(=O)NCC(=O)NCCCN3CCN(C)CC3)c3ccccc3c2=O)cc1OC | 18.9
53 | OCCC1CN(Cc2cc(F)ccc2-n2cccn2)CCN1C1CCCC1 (stereo not shown) | -29
54 | CCCNC(=O)C1CCN(S(=O)(=O)c2ccc(Br)cc2)CC1 | -1.78
55 | O=C(CSc1ccc2c(c1)OCCO2)NCCc1ccc(Cl)cc1Cl | -8.94
56 | N#Cc1nc(-c2ccc(OCc3ccccc3Cl)cc2)oc1NCCCn1ccnc1 | -13
57 | Cc1ccc(Cl)cc1N1CCN(Cc2nnnn2C2CCCCC2)CC1 | 7.78
58 | O=C(Cc1ccc(Br)cc1)NCCc1ccc(F)cc1 | 11.3
59 | O=C(/C=C/c1ccccc1Cl)c1ccccc(=O)c1O | -1.72
60 | O=C(CN1C(=O)S/C(=C\c2cccs2)C1=O)Nc1ccc(O)cc1C(=O)O | 8.88
61 | O=C(N/N=C\c1ccc2c(c1)OCO2)c1ccc(Cn2cc(Br)c([N+](=O)[O-])n2)o1 | -8.65
62 | CCOCCCNC(=S)Nc1ccc2nc(N3CCN(CC)CC3)cc(C)c2c1 | 4.36
63 | CC1=NN(C(=O)c2ccc(Cn3cc([N+](=O)[O-])cn3)cc2)C(O)(C(F)(F)F)C1 (stereo not shown) | -21.1
64 | O=C(C[n+]1cccc(C(=O)N/N=C/c2ccc(Br)cc2)c1)c1ccccc1 | -56.5
65 | COc1ccc(NC(=O)CN(C)CC(=O)Nc2ccc(Cl)cc2F)cc1 | -10.6
66 | CC(=O)Oc1ccc(/C(C)=N/N2CCN(Cc3ccc(C)cc3)CC2)cc1 | -73.2

Row | Compound | hERG current change (%, negative = inhibition) at 10uM [%]
67 | CCCc1c(C(=O)N/N=C(/C)c2ccncc2)nnn1-c1nonc1N | 0.629
68 | COc1ccccc1CCc1nnc(CCC(=O)N(C)Cc2cccc3cnccc23)o1 | -35.3
69 | Cc1ccccc1N1CCN(CCCOc2ccc3c(C)cc(=O)oc3c2)CC1 | -75.3
70 | O=C(CN1CCCN(S(=O)(=O)c2ccc(F)cc2)CC1)Nc1cccc(F)c1 | -50.3
71 | CC(=O)c1ccc(OC(=O)C2CC(=O)N(c3cccc(C)c3)C2)cc1 (stereo not shown) | -1.85
72 | CCC(=O)NC(=S)N1CCN(c2ccc([N+](=O)[O-])cc2Cl)CC1 | -26.4
73 | CCOCCn1c(CN2CCN(C)CC2)nc2c1c(=O)n(C)c(=O)n2C | 3.97
74 | COC(=O)CCCC(=O)N1CCC(CCC(=O)NC2CC2)CC1 | 16.6
75 | COc1ccc(-c2csc(NC(=O)Cc3ccccc3F)n2)cc1OC | 2.29
76 | COCCNC(=O)CSc1cc(=O)n(C)c2cc(Cl)ccc12 | 2.04
77 | CC(=O)NCC(=O)N1CCCC(C(=O)c2ccc3c4c(cccc24)CC3)C1 (stereo not shown) | 8.94
78 | CCOc1cc(C#N)ccc1OCC(=O)N1CCN(C(=O)c2cccs2)CC1 | -67.7
79 | Cc1sc2nc(SCc3nc4ccccc4[nH]3)n(Cc3ccco3)c(=O)c2c1C | -9.15
80 | S=C(NCCN1CCOCC1)Nc1ccc(Cl)cc1Cl | -18
81 | CC(=O)Nc1ccc(-c2csc(NC(=O)C3CCN(S(=O)(=O)c4cccs4)CC3)n2)cc1 | -2.9
82 | Cc1ccc(NC(=S)N2CCC(NC(=O)c3cccc(F)c3)CC2)cc1 | -24.9
83 | CC(C)CN1CCN(Cc2cc3ccccc3[nH]2)CC1CCO (stereo not shown) | -8.69
84 | COc1ccc(C)cc1Nc1n[n+](-c2ccccc2)c(-c2ccc(C(=O)O)cc2)s1.[Cl-] | 18
85 | CCOc1c(OC(C)=O)ccc(/C=C/c2ccc3cccc(OC(C)=O)c3n2)c1[N+](=O)[O-] | -4.23
86 | CC(Oc1cccc(Cl)c1)C(=O)Nc1cc(S(=O)(=O)N2CCOCC2)ccc1N1CCCCC1 (stereo not shown) | 8.44
87 | O=C(O)CSc1nc(-c2ccccc2)nc2c1CCCC2 | 12.8
88 | Cc1cccc(NC(=O)CN2CCN(C(=O)COc3cccc(Br)c3)CC2)c1C | -70.4
